This is a sample that favours compounds with a hit; in the whole collection about 21% have one here.
Pf growth 48h = P. falciparum growth inhibition at 48 hours (one generation). hit rate 5.9% among 310,000. P. falciparum luciferase growth in erythrocytes, 48 h. AID 504832. Potency, µM (highest dose often 28.7 µM), for the others: at the top dose activity change, negative = inhibition, most hits filed as inhibitors; further: potency means the concentration at half of the fitted maximal effect; on the % scale 0 is the no-effect control and ±100 the full control effect
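Read-out is firefly luciferase luminescence from an integrated reporter in P. falciparum, so falling signal marks reduced parasite growth. Infected erythrocytes were at 2% hematocrit and 0.1% parasitemia (final) in Albumax-supplemented RPMI 1640.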
Pf growth 96h = inhibits malaria parasite growth, 96 h. Potency, µM (titrated, usually from 28.7 µM), without a hit: top-dose activity change, negative = inhibition, most hits filed as inhibitors. hit rate 6.9% among 320,000. P. falciparum luciferase reporter growth, 96 h. AID 504834; further: potency means the concentration at half of the fitted maximal effect; on the % scale 0 is the no-effect control and ±100 the full control effect
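Cell-based qHTS: luciferase-tagged P. falciparum in erythrocytes (2% hematocrit, 0.05% parasitemia final) incubated with compounds for 96 hours, 37 C, 5% CO2; luciferase detection reagent then added and luminescence measured.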
CHX counter = counter-screen hit for Shiga toxin inhibitors, cycloheximide; cell reporter, cycloheximide protein synthesis inhibition counterscreen; max response, %; hit rate 12% among 300,000; AID 2314; in the data active means max response mostly above about 13%, no sharp cut-off; inactive means mostly below about 14%; further: read at 38.3 µM for the half of the compounds with a filed dose; 0% is about no effect
Shiga inhibitor = inhibitors of Shiga toxin in Vero cells | Vero cells, Shiga toxin protein synthesis inhibition reporter | inhibition, % at 38.7 µM | hit rate 9.2% among 290,000 | AID 2315; in the data active means inhibition mostly above about 28%, no sharp cut-off; inactive means mostly below about 43%; further: 0% is about no effect
Numbers without * were called inactive; i = inactive; u = inconclusive; x = no result shown. Unless noted, the call rests on the fitted dose curve; in most records, active means well fitted inhibition curve with a large enough effect; inconclusive means small, poorly fitted or top-dose-only effect, or another doubt; inactive means no such curve, though single readings can be large or run the other way.

SMILES	Pf growth 48h	Pf growth 96h	CHX counter	Shiga inhibitor
CCN(CC)C(=O)Oc1cc2c(-c3cc4cccc(OC)c4o3)cc(=O)oc2cc1C	10.4µM*	10.4µM*	20.9	-3.5
COc1cc(C(=O)N2CCN(S(=O)(=O)c3cccs3)CC2)cc(OC)c1C	u	u	5.6	-12.8
CCN(CC(=O)Nc1c(F)cccc1F)C(=O)CSc1nc(C)cc(C)n1	5.6%	17.4%	-1.7	11.2
O=C(Nc1ccc(F)c(Cl)c1)c1nsc(Cl)c1Cl	342.4%	273.6%	46.8*	82.2*
Cc1ccccc1NC(=O)Cn1nnc2ccccc21	23.4%	u	12.8	3.8
Cc1ccnc(NC(=O)COc2ccc3oc4c(c3c2)CCCC4)c1	125.2%	11.7µM*	42.5*	66.4*
C=C(C)Cn1c(C)cc(C)c(S(=O)(=O)c2cccc(C)c2)c1=O	-19.6%	-15.0%	-0.9	20.2
CC(c1ccccc1)n1c(Cn2ncc3ccccc3c2=O)n[nH]c1=S (stereo not given)	-15.9%	46.3%	-0.4	-3.3
CCC(=O)N1CCC2(CC1)Oc1ccc(F)cc1C(=O)C21CC(c2cccnc2)=NO1 (stereo not given)	48.4%	27.0%	-1.8	17.3
CCN(CC)S(=O)(=O)c1ccc(NC(=O)c2ccccc2N(C)S(C)(=O)=O)cc1	x	-13.9%	1.2	3.1
C[N+](C)=C1SCC(C)(/C=N/O)S1 (stereo not given)	u	-3.6%	-0.6	-21.6
Cc1ccccc1OCc1nc(-c2ccccc2)no1	156.3%	x	38.9*	66.5*
Cc1[nH]c2ccc(C(=O)N3CCCC3)cc2c1C	14.1%	1.2%	30.4*	22.7
Cc1ccc(NC(=O)OCc2cc(-c3ccccc3)on2)cc1	28.0%	32.9%	37.6*	74.9*
CCOC(=O)c1ccccc1NC(=O)COc1cc(=O)n(CC)c2ccccc12	x	-3.9%	0.1	-1.7
CCN(CC)C(=O)c1ccc2c(c1)nnn2C	17.0%	47.2%	-3.7	-2.4
Cc1[nH]c2ccc(C(=O)N3CCN(c4ccccc4Cl)CC3)cc2c1C	-9.4%	-0.9%	2.4	-3.5
O=C(CSCc1ccc(Cl)cc1)NCc1ccc2c(c1)OCO2	-2.8%	-1.0%	-2.5	-2.6
CCn1c(=O)cc(OCC(=O)Nc2ccccc2N2CCN(C)CC2)c2ccccc21	x	9.28µM*	4.1	-7.9
CC(Sc1nnnn1C)C(=O)Nc1ncc(Cl)cc1Cl (stereo not given)	26.6%	-24.7%	x	x
Cc1cccc(NC(=O)c2ccc([N+](=O)[O-])s2)c1C	2.62µM*	-85.2%	5.2	4.2
Cc1c(C(=O)NCCN2CCCC(O)C2)oc2c(F)cccc12 (stereo not given)	36.0%	-19.8%	-4.0	10.0
CC(=O)Nc1cc2cc(NS(=O)(=O)c3ccc(C)cc3)ccc2oc1=O	1.5%	13.8%	-2.0	-19.6
Cc1ccc(Cc2c(C)nc3nc(SCC(=O)NCCCN4CCCCCC4)nn3c2C)cc1	u	10.4µM*	-5.4	-4.2
COc1cc(/C=C2/C(=O)N(c3ccc(Br)cc3)N=C2C)cc([N+](=O)[O-])c1O	22.1%	42.5%	-3.1	-12.8
SMILES	Pf growth 48h	Pf growth 96h	CHX counter	Shiga inhibitor
CCOC(=O)c1ccc(N2C(=O)Cc3ccccc3C2=O)cc1	u	-18.8%	-4.6	-5.6
Cc1ccc(S(=O)(=O)N2C(=O)CCC2C(=O)O/N=C(\N)c2cccc([N+](=O)[O-])c2)cc1 (stereo not given)	0.5%	u	-1.4	-3.3
Cc1cccc(C)c1NC(=O)c1ccc([N+](=O)[O-])s1	u	0.0%	-2.3	-4.9
O=C(CSc1ccccc1)N1CCN(S(=O)(=O)c2cccs2)CC1	17.8%	u	5.9*	18.1
Cc1noc(C)c1C(=O)N1CCC2(CC1)Oc1ccc(F)cc1C(=O)C21CC(c2ccc(Cl)cc2)=NO1 (stereo not given)	11.7µM*	u	-4.3	-7.5
CCc1ccccc1NC(=O)COc1ccc(N2CC(C(N)=O)CC2=O)cc1 (stereo not given)	2.2%	-4.7%	-2.9	3.0
Cc1cc2oc(=O)cc(-c3cc4ccccc4o3)c2cc1OC(=O)N(C)C	u	u	-2.9	-9.4
Cc1ccc(-c2noc(COc3ccccc3C)n2)cc1	63.1%	12.0%	29.5*	54.9
CCOc1cc(S(=O)(=O)NCCCN2CCOCC2)ccc1F	-0.3%	u	-3.5	-13.5
NNC(=O)COc1ccc2oc3c(c2c1)CCCC3	10.0%	-18.3%	0.9	-2.9
Cc1ccc(NC(=O)OCc2cccs2)cc1	200.9%	262.6%	21.6*	80.7*
CC(C)C1NC(C(=O)O)Cc2c1[nH]c1ccccc21 (stereo not given)	-16.6%	-3.8%	1.1	-5.1
CC(=O)Nc1ccc(NC(=O)c2ccc(S(=O)(=O)N(C)c3ccccc3)cc2)cc1	13.1µM*	u	x	x
CCOC(=O)N1CCC(NC(=O)c2oc3c(F)cccc3c2C)CC1	44.5%	-0.3%	64.6*	62.2*
CC(=O)CCS(=O)(=O)c1ccc(Oc2ccc(S(=O)(=O)CCC(C)=O)cc2)cc1	-24.2%	u	17.5*	23.2*
CCn1cc[n+](C)c1P(c1ccccc1)c1ccccc1	1.31µM*	u	-4.7	-10.8
CNC(=O)NC(=O)COc1ccc2oc3c(c2c1)CCCC3	48.7%	20.4%	22.2*	57.8*
Nc1cnc(Nc2ccc(Br)cc2)nc1N	-57.1%	u	27.5*	57.8*
Cc1[nH]c2ccc(C(=O)N3CCCCC3)cc2c1C	158.3%	14.6%	38.8*	106.8*
COCC1CCN(C(=O)c2oc3c(F)cccc3c2C)C1 (stereo not given)	u	u	22.9*	32.7*
CCc1cccc(NC(=O)CCNS(=O)(=O)c2ccc3c(c2)oc(=O)n3C)c1	3.1%	u	-9.1	-13.8
Cc1ccc(OCc2nc(-c3ccccc3)no2)cc1	94.9%	79.7%	44.9*	84.5*
CCc1ccccc1N(C)S(=O)(=O)c1ccc(-c2cc(C)no2)s1	u	u	-1.7	12.3
Cc1oc2cc(O)cc(O)c2c(=O)c1-c1ccc2c(c1)OCCCO2	103.3%	x	33.6*	116.0*
O=C(Nc1ccc(F)cc1)c1nsc(Cl)c1Cl	u	i	29.4*	68.0*
O=C(O)CCC(=O)N1CCN(S(=O)(=O)c2cccs2)CC1	10.0%	8.1%	7.6	-5.0
O=C(/C=C/c1cccs1)N1CCC2(CC1)Oc1ccc(F)cc1C(=O)C21CC(c2ccc(Cl)cc2)=NO1 (stereo not given)	9.28µM*	1.85µM*	3.1	8.6
